Screening data deposited in PubChem BioAssay by National Center for Advancing Translational Sciences (NCATS).
G9a block: qHTS Assay for Inhibitors of Histone Lysine Methyltransferase G9a. Histone-lysine N-methyltransferase EHMT2 (Homo sapiens), Q96KQ7. Potency, µM (top dose mostly 102 µM), usual class: inhibitors. G9a H3K9 monomethylation, AlphaScreen, 2 h. 350,000 compounds, 8.8% hits. AID 504332, 2011; further: nearly all actives have a fitted effect of over 75% in size
Target sequence (Q96KQ7 913-1193 limits assumed): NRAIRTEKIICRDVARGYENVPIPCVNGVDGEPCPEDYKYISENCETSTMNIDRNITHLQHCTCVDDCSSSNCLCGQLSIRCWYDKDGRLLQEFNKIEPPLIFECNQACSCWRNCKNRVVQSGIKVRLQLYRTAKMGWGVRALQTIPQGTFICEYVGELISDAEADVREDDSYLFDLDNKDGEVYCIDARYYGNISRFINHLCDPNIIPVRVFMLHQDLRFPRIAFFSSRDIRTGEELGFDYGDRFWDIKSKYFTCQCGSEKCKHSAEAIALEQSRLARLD
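Quantitative HTS format: methyltransferase activity on a biotin-tagged H3K9 peptide is measured by AlphaScreen, using a rabbit anti-monomethyl-H3K9 antibody with streptavidin donor and anti-IgG acceptor beads. Final levels are 20 nM enzyme, 500 nM peptide, 20 uM SAM; 2 h RT.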
JMJD2A Tudor inh: qHTS Assay for Inhibitors of JMJD2A-Tudor Domain. Lysine-specific demethylase 4A (Homo sapiens), O75164. AlphaScreen JMJD2A-Tudor / H3K4me3 peptide binding. Potency, µM (top dose mostly 114 µM), usual class: inhibitors. 390,000 compounds, 4.4% hits; further: nearly all actives have a fitted effect of over 50% in size
HP1b chromo inh: HTS for Inhibitors of HP1-beta Chromodomain Interactions with Methylated Histone Tails | 390,000 compounds, 0.56% hits | Chromobox protein homolog 1 (Homo sapiens), P83916 | Potency, µM (top dose mostly 114 µM), hits mostly inhibitors | AlphaScreen HP1-beta / biotin-H3K9me3 peptide binding; further: nearly all actives have a fitted effect of over 70% in size
Target sequence (P83916 whole entry, looked up): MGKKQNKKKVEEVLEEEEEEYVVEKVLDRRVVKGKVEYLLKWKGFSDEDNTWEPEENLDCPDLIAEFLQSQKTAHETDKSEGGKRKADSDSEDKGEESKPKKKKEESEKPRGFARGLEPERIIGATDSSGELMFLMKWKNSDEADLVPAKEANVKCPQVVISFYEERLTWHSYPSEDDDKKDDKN
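AlphaScreen: HP1-beta (50 nM) preformed 30 min with biotin-H3(1-18)K9me3 peptide (50 nM) in PBS pH 7.4, 0.01% Tween-20. Compound added for 30 min at RT, then streptavidin donor/nickel chelate acceptor beads (10 ug/mL) for 30 min.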
GLS inhibitor: qHTS for Inhibitors of Glutaminase (GLS) | Glutaminase kidney isoform, mitochondrial (Homo sapiens), O94925 | GLS enzymatic activity, qHTS titration | Potency, µM (series often up to 45.5 µM), usual class: inhibitors | 410,000 compounds, 0.21% hits
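Two-point fluorescence kinetic (t0, 30 min RT) for hKGA; glutamate detected via glutamate oxidase–HRP–Amplex Red. Substrate: 1 mM L-glutamine solution; buffer 45 mM KH2PO4, pH 8.2.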
BAZ2B block: qHTS Assay for Inhibitors of BAZ2B | 360,000 compounds, 4.4% hits | Potency, µM (titrated, usually from 114 µM), actives largely listed as inhibitors | AID 504333, 2011 | Bromodomain adjacent to zinc finger domain protein 2B (Homo sapiens), Q9UIF8 | AlphaScreen BAZ2B-H3K14Ac peptide displacement; further: nearly all actives have a fitted effect of over 60% in size
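In this displacement format the biotinylated H3(5-23) peptide acetylated at Lys14 serves as ligand at 50 nM, with BAZ2B at 50 nM in PBS pH 7.4 containing 0.01% Tween-20. Donor and acceptor beads are 10 ug/mL final.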
Large screens that a line does not name were inactive. Sampled rows, rich in hits. Any-hit rate of the full collection: about 10%. The call rests on the fitted dose curve; in most records, active means well fitted curve in the direction sought with a large enough effect; inconclusive means small, poorly fitted or top-dose-only effect, or another doubt; inactive means no such curve, though single readings can be large; an effect the other way counts as inactive or inconclusive.

Cc1ccc(NC(=S)NNC(=S)Nc2cccc(C(F)(F)F)c2)cc1	G9a block 20µM, JMJD2A Tudor inh inconclusive, HP1b chromo inh inconclusive
NC(=O)c1ccc(-c2nnn(CC(=O)N(C3CCCCC3)C3CCS(=O)(=O)C3)n2)cc1 (centres undefined)	none
CC(NCC(O)COc1ccc2ccccc2c1)c1ccccc1 (centres undefined)	G9a block 14.1µM, JMJD2A Tudor inh 0.794µM, HP1b chromo inh 44.7µM, BAZ2B block 50.1µM
COc1ccc(C2=NO[C@@H]3C(=O)N(c4ccc(C)cc4C)C(=O)[C@H]23)cc1OC	G9a block 13µM, JMJD2A Tudor inh inconclusive
O=C(N=c1ccn(-c2nc3ccccc3nc2NS(=O)(=O)c2ccccc2)cc1)c1cccs1	none
CC(C)C(=O)Nc1ccc(C(=O)N/N=C/C2CC3C=CC2C3)cc1 (centres undefined)	none
CCN(CC)S(=O)(=O)c1ccc(OC)c(NC(=O)Cc2cccs2)c1	G9a block inconclusive, JMJD2A Tudor inh 50µM, HP1b chromo inh inconclusive, BAZ2B block 50µM
NS(=O)(=O)c1ccc(NC(=S)NCc2cccs2)cc1	G9a block 35µM
COc1cccc(/C(O)=C2/C(=O)C(=O)N(Cc3cccnc3)C2c2ccco2)c1 (centres undefined)	G9a block 44.7µM, JMJD2A Tudor inh inconclusive
COc1ccc(N=C2S/C(=C\c3ccc(OC(C)C(=O)O)c(OC)c3)C(=O)N2CCc2c[nH]c3ccccc23)cc1 (centres undefined)	G9a block 35.5µM, JMJD2A Tudor inh 39.8µM, HP1b chromo inh inconclusive, BAZ2B block 22.4µM
Cc1ccc(CN2CCSc3ccc(C(=O)N4CCN(c5ccc(Cl)cc5)CC4)cc32)cc1	G9a block 3.2µM, JMJD2A Tudor inh inconclusive
Cc1sc(/C=C2\C(=O)ON=C2c2ccccc2)cc1Br	none (no result: JMJD2A Tudor inh, HP1b chromo inh, GLS inhibitor)
COc1ccccc1N1CCN(CC(O)c2ccccc2)CC1 (centres undefined)	none
CC(C)n1c(SCC(=O)c2ccc3c(c2)OCCO3)nc2c1c(=O)n(C)c(=O)n2C	none
Cc1cc(F)ccc1S(=O)(=O)N1CCC2(CC1)OCCN2S(=O)(=O)c1cccs1	none
CCCCN1C(=O)C(O)(c2c(C)[nH]c3ccccc23)c2ccccc21 (centres undefined)	none
Cc1sc2ncnc(NCC(c3ccco3)N(C)C)c2c1C (centres undefined)	JMJD2A Tudor inh 1.6µM, HP1b chromo inh inconclusive
Cc1ccc(-c2cc(C(=O)N3CC(C)CC(C)C3)c3ccccc3n2)o1 (centres undefined)	G9a block 8.9µM, JMJD2A Tudor inh 28µM, HP1b chromo inh inconclusive, BAZ2B block 79µM
Cc1c(/C=C2\SC(=O)N(CC(=O)Nc3ccc4c(c3)OCO4)C2=O)c2ccccc2n1C	GLS inhibitor inconclusive
Cn1ccnc1C(=O)c1ccc(NN)c([N+](=O)[O-])c1	G9a block 22µM, BAZ2B block inconclusive
COC(=O)c1cccc(C(=O)N2CCCC(Nc3ccc(C)c(C)c3)C2)c1 (centres undefined)	G9a block 50µM, BAZ2B block inconclusive
Cc1nc(NC(=O)Nc2ccc(Cl)cc2)sc1C	G9a block inconclusive
O=[N+]([O-])c1cnc(Sc2ccncn2)c([N+](=O)[O-])c1	none (no result: G9a block, JMJD2A Tudor inh, HP1b chromo inh, BAZ2B block)
Cc1cc(C(F)F)n2nc(C(=O)Nc3sc4c(c3C(N)=O)CCC4)nc2n1	G9a block 40µM
Cc1ccccc1OCC(=O)OCC(=O)NC12CC3CC(CC(C3)C1)C2	none (no result: G9a block, JMJD2A Tudor inh, HP1b chromo inh, BAZ2B block)
Oc1c(Br)cc(/C=N/n2c(-c3ccccc3)n[nH]c2=S)cc1Br	G9a block 1.3µM, JMJD2A Tudor inh 3.2µM, BAZ2B block inconclusive
O=C(Nc1nc2c(s1)COc1ccccc1-2)c1cccs1	G9a block 45µM
CCOc1cccc(-c2c(C(=O)N/N=C(\C)c3ccccn3)nnn2-c2nonc2N)c1	JMJD2A Tudor inh 25µM, BAZ2B block 13µM (no result: G9a block)
O=c1c2sccc2[nH]c(=S)n1Cc1ccccc1	G9a block 10µM
COc1ccc(CNCC(=O)Nc2sccc2C#N)cc1	G9a block 28µM, BAZ2B block 50µM
Cc1cccc2sc(N(CCCN3CCOCC3)C(=O)CS(=O)(=O)c3ccc(F)cc3)nc12	G9a block 56µM
O=C(CC1C(=O)NCCN1CC1CCCCC1)NCc1cc(F)ccc1F (centres undefined)	JMJD2A Tudor inh 11.2µM, GLS inhibitor inconclusive (no result: G9a block)
O=C1/C(=C/c2cccc(Cl)c2)SC(=S)N1CCC(=O)N1CCCCC1CCO (centres undefined)	BAZ2B block 28µM (no result: G9a block)
CCOC(=O)c1ccc(Cn2cnc3ccccc3c2=O)cc1	none
CN(Cc1cccs1)C(=O)c1cc(S(=O)(=O)N2CCOCC2)ccc1F	none
COc1cccc(/C=N/Nc2nc3ccccc3[nH]2)c1O	JMJD2A Tudor inh inconclusive (no result: G9a block)
Cc1oc(C(C)(C)C)c(CN2CCCC2)c1C(=O)O	G9a block inconclusive
CSc1cccc(CNC(=O)C2CCC(=O)N(CCc3ccccn3)C2)c1 (centres undefined)	none (no result: G9a block)
Cc1nn2c(C)c(C(=O)N3CCN(c4ccccc4F)CC3)cnc2c1-c1ccc(F)cc1	none
C=C(C)C(=O)Nc1cccc(C2=NOC3(C2)C[C@@H](C(N)=O)N(C(=O)c2cc([N+](=O)[O-])cc([N+](=O)[O-])c2C)C3)c1 (some centres undefined)	G9a block inconclusive, JMJD2A Tudor inh 17.8µM, HP1b chromo inh 6.31µM, GLS inhibitor inconclusive, BAZ2B block 28.2µM
COc1ccc(-c2nnc(C3CCN(S(=O)(=O)c4ccccc4)CC3)o2)cc1	G9a block 40µM
O=S(=O)(c1ccc2nc(Cl)c(Cl)nc2c1)N1CCN(S(=O)(=O)c2c(F)cccc2F)CC1	none (no result: G9a block, HP1b chromo inh, GLS inhibitor, BAZ2B block)
COc1cc(C2c3c(-c4ccccc4O)n[nH]c3C(=O)N2Cc2ccco2)cc(OC)c1OC (centres undefined)	none (no result: G9a block)
Cc1ccc2c(C)c(C(=O)N3CCN(Cc4ccc5c(c4)OCO5)CC3)oc2c1C	G9a block 50µM, BAZ2B block inconclusive
N#Cc1c(-c2ccccc2)nc(SCC(=O)Nc2ccccc2)[nH]c1=O	G9a block inconclusive
O=C(CSc1ccc(-c2ccccn2)nn1)c1ccccc1	G9a block inconclusive, JMJD2A Tudor inh 7.1µM, BAZ2B block 3.5µM
C[n+]1ccccc1/C=C/c1ccc(C#N)cc1	JMJD2A Tudor inh 22µM, HP1b chromo inh inconclusive, BAZ2B block 45µM
